# KB-V1 cytotox: qHTS assay for MDR1-selective chemotherapeutics: Primary screen using the drug-selected MDR subline cells KB-V1; AID 1347076, 2019; Potency, µM (top dose mostly 46.1 µM), most hits filed as cytotoxic; 400,000 compounds, 3.4% hits; KB-V1 MDR cells viability, CellTiter-Glo, 72 h; also: % is scaled to controls: 0 for no effect and ±100 for the full control effect; nearly all actives have a fitted effect of over 60% in size
#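 Cytotoxicity via CellTiter-Glo luminescence after 72 h compound exposure at 37 degrees C. Cells: drug-selected KB-V1 line, DMEM phenol-red free plus 10% FBS. Compounds tested at multiple concentrations; normalized data fitted to concentration-effect curves.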
# SW480 rereplic: A quantitative high throughput screen for small molecules that induce DNA re-replication in SW480 colon adenocarcinoma cells; SW480 DNA re-replication, Hoechst DNA content imaging, 48 h; Potency, µM (highest dose often 46.1 µM), for the others: top-dose re-replication activation, usual class: activators; 340,000 compounds, 1.8% hits; AID 624297, 2012; also: % of control where 0% means no effect; nearly all actives have a fitted effect of over 55% in size
#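 Hoechst fluorescence of nuclei (405 nm excitation, 500-530 nm emission) measured by plate-scanning imager after 48 hr compound exposure at 37 C; re-replication scored as increased number of nuclei with elevated intensity.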
# RORg inh: qHTS for inhibitors of ROR gamma transcriptional activity | Nuclear receptor ROR-gamma (Mus musculus), P51450 | Drosophila S2 Gal4-RORgamma UAS-luciferase reporter, 20 h | Potency, µM (series often up to 53.6 µM), without a hit: at the highest dose activity change, negative = inhibition, actives largely listed as inhibitors | 310,000 compounds, 5.4% hits | AID 2551, 2010; also: % is scaled to controls: 0 for no effect and ±100 for the full control effect; nearly all actives have a fitted effect of over 60% in size
# Target sequence (P51450 whole entry, looked up, the tested form may be a part): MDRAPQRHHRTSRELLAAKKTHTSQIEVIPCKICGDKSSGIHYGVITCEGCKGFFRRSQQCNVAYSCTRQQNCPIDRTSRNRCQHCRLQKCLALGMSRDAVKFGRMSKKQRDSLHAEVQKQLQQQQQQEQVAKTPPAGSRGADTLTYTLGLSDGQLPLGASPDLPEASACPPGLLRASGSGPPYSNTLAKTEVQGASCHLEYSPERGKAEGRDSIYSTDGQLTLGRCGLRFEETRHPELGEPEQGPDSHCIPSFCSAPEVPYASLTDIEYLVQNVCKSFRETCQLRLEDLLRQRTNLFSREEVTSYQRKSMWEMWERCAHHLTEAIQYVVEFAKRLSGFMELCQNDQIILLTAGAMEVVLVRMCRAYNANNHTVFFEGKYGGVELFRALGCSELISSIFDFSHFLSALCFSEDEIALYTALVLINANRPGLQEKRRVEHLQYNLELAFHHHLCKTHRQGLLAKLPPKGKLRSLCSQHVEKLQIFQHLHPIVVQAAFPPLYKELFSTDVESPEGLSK
#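 Read-out: Photinus luciferase luminescence; inhibitors lower reporter signal. Insect Schneider cells with Gal4-ROR gamma fusion under metallothionein promoter, UAS reporter; 700 uM final copper sulfate induction, 20 hr, ambient temperature.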
# VP16 counter: VP16 counterscreen qHTS for inhibitors of ROR gamma transcriptional activity. Drosophila S2 Gal4-VP16 UAS-luciferase, luminescence, 20 h. Potency, µM (doses to about 53.6 µM), inactives show top-dose activity, negative = inhibition, usual class: inhibitors. 310,000 compounds, 3.5% hits. AID 2546, 2010;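 also: Gal4-VP16 expression switched on by copper sulfate through the metallothionein promoter; % is scaled to controls: 0 for no effect and ±100 for the full control effect; nearly all actives have a fitted effect of over 50% in size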
# KB-3-1 tox: qHTS assay for MDR1-selective chemotherapeutics: Primary screen using the parental adenocarcinoma cell KB-3-1; KB-3-1 viability, CellTiter-Glo ATP luminescence, 72 h; Potency, µM (doses to about 46.1 µM), actives largely listed as cytotoxic; 400,000 compounds, 1.4% hits; AID 1347075, 2019; also: % is scaled to controls: 0 for no effect and ±100 for the full control effect; nearly all actives have a fitted effect of over 60% in size
#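 Multi-concentration cytotoxicity screen in KB-3-1 cells grown in DMEM lacking phenol red with 10% FBS. After 72 h at 37 °C with compound, ATP-dependent luminescence was recorded.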
# MCF10A rerep: A quantitative high throughput screen for small molecules that induce DNA re-replication in MCF 10a normal breast cells | AID 624296, 2012 | 350,000 compounds, 2.9% hits | Potency, µM (highest dose often 46.1 µM), without a hit: at the top dose activity, positive = re-replication, hits mostly activators | MCF 10A DNA re-replication, Hoechst nuclear intensity, 48 h; also: % of control where 0% means no effect; nearly all actives have a fitted effect of over 50% in size
# * hit, by the source's call; i = inactive; ? = inconclusive; nt = not tested or not shown; [ ] = remark or other dose. Most compounds without a hit are left out; they make up all but 10% or so of the library. Calls follow the shape of the dose curve; as a rule, active = well fitted curve in the direction sought with a large enough effect; inconclusive = small, poorly fitted or top-dose-only effect, or another doubt; inactive = no such curve, though single readings can be large; an effect the other way counts as inactive or inconclusive. Potency is read from the fitted curve at half-maximal effect.
SMILES,KB-V1 cytotox,SW480 rereplic,RORg inh,VP16 counter,KB-3-1 tox,MCF10A rerep
Cc1ccc(CNc2nc3ccccc3n2C)cc1,i,-0.6%,10µM*,?,i,?
COc1ccc(C(=O)CSc2nnc(Cc3ccccc3)o2)cc1,i,7.1%,-0.3%,1.3%,i,-8.5%
CC(=O)Nc1ccc(NC(=O)C(NC(=O)C2CCC(C)CC2)C(C)C)cc1 (centres undefined),?,nt,nt,nt,i,nt
CC(=O)c1sc(Nc2ccccn2)nc1C,?,-1.0%,?,?,14.6µM*,17.4%
COc1cc(OC)cc(C(=O)Nc2nc(-c3ccccc3)c(-c3ccccc3)o2)c1,i,?,1.41µM*,2.82µM*,?,14.2%
COc1ccc(N2CC(O)=C(c3nc4ccccc4s3)C2=N)cc1,i,5.8%,-29.9%,3.9%,i,-1.0%
COc1ccc(-n2c(=O)c3ccc(C(=O)NCc4ccc(C)cc4)cc3n(Cc3ccc(Cl)cc3)c2=O)cc1,i,nt,nt,nt,i,nt
CCC1(c2ccc(Cl)cc2)NC(=O)N(CC(=O)NC2CCCC(C)C2C)C1=O (centres undefined),i,4.11µM*,nt,nt,i,67.1%
COc1ccc(OC(=O)c2cn(-c3cccc(OC)c3)c(=O)c3ccccc23)cc1,i,nt,nt,nt,i,nt
Cc1ccc(C(=O)NNC(=O)c2cc3ccccc3cc2O)cc1,?,25.8%,14.1µM*,?,?,-0.7%
CC1(C)CC(=O)C2=C(C1)NC(=S)C(C#N)C21CCCCC1 (centres undefined),i,-1.7%,10µM*,11.1%,i,-2.9%
COc1cccc(C(=O)NNC(=O)C(=O)Nc2cccc(Cl)c2C)c1,i,23.1µM*,-12.6%,0.5%,i,7.7%
Cc1ccc(S(=O)(=O)Nc2nc3ccccc3nc2N2CCOCC2)cc1,i,-3.6%,nt,nt,i,2.7%
O=C(Nc1csc([N+](=O)[O-])c1)Nc1ccccc1Cl,?,12.5%,31.3%,-28.8%,i,11.6µM*
CC1=C(C(=O)OCC2CCCCC2)C(c2ccc(Cl)cc2)CC(=O)N1 (centres undefined),?,nt,nt,nt,i,nt
O=S(=O)(c1ccc2oc3ccccc3c2c1)N1CCCC1,i,2.7%,-1.3%,1.0%,i,3.5%
CCN(Cc1ccccc1)C(=O)CN(c1ccc(OC)cc1)S(=O)(=O)c1c(C)nn(C)c1C,i,nt,nt,nt,i,nt
CC(C)(C)c1nnc(N/N=C/c2ccccc2)n(N)c1=O,?,?,3.98µM*,5.62µM*,i,22.1%
Cc1n[nH]c(C)c1CCc1nc2c3ccccc3nc(SCC(=O)Nc3ccccc3F)n2n1,i,-0.5%,?,?,i,?
Cc1ccc(NC(=O)c2ccc(-n3c(C)nnc3C)cc2)cc1F,i,nt,nt,nt,i,nt
COC(=O)N/N=C/c1cc(Br)ccc1O,?,-2.7%,7.08µM*,?,i,6.6%
CCOc1ccc(C(=O)Nc2ccc(-c3nc4ccccc4o3)cc2)cc1[N+](=O)[O-],?,nt,nt,nt,i,nt
Cc1cccc(C(=O)Nc2nnc(-c3ccncc3)o2)c1,i,13.6%,3.16µM*,2.82µM*,i,8.4%
Cc1cc(NC(=O)c2c(C)noc2C)no1,i,?,-12.9%,1.7%,i,16.4µM*
CC(=O)Nc1ccc(S(=O)(=O)Nc2ccc(S(=O)(=O)Nc3nc(C)cc(C)n3)cc2)cc1,i,-29.8%,?,-5.4%,i,-40.2%
Cc1ccccc1CNC(=O)C1CCN(S(=O)(=O)Cc2ccccc2)CC1,i,nt,nt,nt,i,nt

# High-throughput results: PubChem BioAssay, National Center for Advancing Translational Sciences (NCATS)
